Pf growth 48h – inhibits P. falciparum growth in the first generation, 48 h | hit rate 5.9% among 310,000 | P. falciparum luciferase growth in erythrocytes, 48 h | Potency, µM (series often up to 28.7 µM), for inactives: at the top dose activity change, negative = inhibition, hits mostly inhibitors; note: % is set by controls: 0 for no effect and ±100 for the full control effect
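Read-out is firefly luciferase luminescence from an integrated reporter in P. falciparum, so falling signal marks reduced parasite growth. Infected erythrocytes were at 2% hematocrit and 0.1% parasitemia (final) in Albumax-supplemented RPMI 1640.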
Pf growth 96h – inhibits malaria parasite growth, 96 h | hit rate 6.9% among 320,000 | Potency, µM (doses to about 28.7 µM), inactives show at the top dose activity change, negative = inhibition, most hits filed as inhibitors | P. falciparum luciferase reporter growth, 96 h; note: % is set by controls: 0 for no effect and ±100 for the full control effect
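Readout is luminescence from an integrated firefly luciferase in P. falciparum. Red cells, 2% hematocrit and 0.05% parasitemia final, were cultured with compound through two parasite generations (96 hours) at 37 C, 5% CO2.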
Sm TGR inh – inhibitors of Schistosoma mansoni thioredoxin glutathione reductase; Q962Y6; purified TGR, DTNB reduction, TNB absorbance 405 nm; Potency, µM (series often up to 114 µM), for inactives: at the top dose activity change, negative = inhibition, usual class: inhibitors; hit rate 3% among 360,000; note: % is set by controls: 0 for no effect and ±100 for the full control effect; nearly all actives have a fitted effect of over 60% in size
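First, TGR (20 nM dispensed) and NADPH were mixed with compound. Second, a 15 min room-temperature incubation followed. Third, further NADPH and then DTNB were added to start the reaction. Finally, TNB absorbance was monitored kinetically.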
AMA1 RON2 block – disrupts binding of P. falciparum AMA1 to RON2; AlphaScreen AMA1-biotinylated RON2 peptide binding; hit rate 0.2% among 360,000; Potency, µM (highest dose often 58.2 µM), for inactives: at the top dose activity change, negative = inhibition, most hits filed as inhibitors;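 note: 0% = vehicle wells and -100% = peptide control; nearly all actives have a fitted effect of over 45% in size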
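AMA1 (3D7) with his tag at 25 nM final met compounds first, then biotinylated RON2 peptide at 25 nM; detection used donor plus acceptor beads, 10 µg/mL apiece, read by AlphaScreen after 30 min at room temperature.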
NS1 function inh – blocks influenza NS1 protein function. hit rate 0.4% among 270,000. Potency, µM (top dose mostly 46.1 µM), for the others: top-dose activity, positive = more growth. AID 2326; calls by dose curve; note: actives are rising curves; nearly all actives have a fitted effect of over 50% in size
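Read-out: OD600 growth recovery of NS1-expressing budding yeast. Cells grown overnight at 30C in -URA glucose medium, washed, resuspended and diluted 1:100 in 2% galactose assay medium, pH 6.0. Same strain lacking NS1 served as positive control.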
Numbers without * were called inactive; ? = inconclusive; nt = no result given; [ ] = dose if it differs, or a comment. A selection: hits, their analogues and other compounds. The true share with any hit is near 11%. Unless noted, calls come from the whole dose curve; as a rule, active = well fitted curve in the direction sought with a large enough effect; inconclusive = small, poorly fitted or top-dose-only effect, or another doubt; inactive = no such curve, though single readings can be large; an effect the other way counts as inactive or inconclusive. Potency is the fitted concentration of half-maximal effect.

SMILES	Pf growth 48h	Pf growth 96h	Sm TGR inh	AMA1 RON2 block	NS1 function inh
O=C(Nc1cc2c3c(c1)CC(=O)N3CCC2)C1CC1	18%	55%	20%	9%	nt
O=[As](O)(O)c1ccc(N=Nc2ccc(O)cc2)cc1	?	2.9µM*	50µM*	-6%	-3%
Cc1ccc2[nH]c(O)c(N=Nc3ccccc3C)c2c1	-1%	23%	22µM*	-6%	9%
CCNC(=S)Nc1cccc(S(=O)(=O)Nc2ccccc2OC)c1	-16%	3%	1.8µM*	-5%	4%
CC(C)(C)c1ccc(OCCOc2ccc(C(C)(C)C)cc2NC=O)c(NC=O)c1	10µM*	2.6µM*	8%	-3%	20%
C[C@@H](NC(=O)c1ncn(Cc2ccccc2)c1C(=O)N[C@H](C)c1ccccc1)c1ccccc1	13µM*	?	-4%	-1%	nt
O=C(CCC1CCCCC1)Nc1nnc(C(F)(F)F)s1	52%	?	4%	-2%	-2%
Cc1ccc(C2c3[nH]c4ccccc4c3C[C@H]3C(=O)N(c4ccccc4C(=O)NCCN4CCOCC4)C(=O)N23)cc1 (stereo partly specified)	15µM*	?	2%	-13%	-20%
Cc1cc(NS(=O)(=O)c2ccc(NC(=S)NC(=O)c3ccncc3)cc2)no1	2%	0%	?	-6%	0%
CCOc1cc(C(=O)Nc2ccc(S(=O)(=O)Nc3cc(C)on3)cc2)cc(OCC)c1OCC	?	10µM*	7%	2%	-13%
CC(C)C[C@H](NC(=O)c1nc[nH]c1C(=O)NCCCCCNC(=O)OC(C)(C)C)C(=O)OCc1ccccc1	?	9.3µM*	-15%	119%	25%
CCc1ccc(-c2nc(CS(=O)CC(=O)NC3CCCCCC3)c(C)o2)cc1 (stereo unspecified)	21%	8.3µM*	7.9µM*	1%	?
O/N=C(/c1ccccc1)c1cc2cc(Br)cc(Br)c2o1	-7%	8%	-1%	0%	6%
CC1=C(C(=O)OCC(C)C)C(c2ccsc2)C2=C(CCCC2=O)N1 (stereo unspecified)	13µM*	8.3µM*	5%	3%	-9%
Cc1cc[n+]2cc(-c3cccc([N+](=O)[O-])c3)c(-c3cccc([N+](=O)[O-])c3)cc2c1	0.83µM*	0.15µM*	-1%	-6%	10%
Cc1oc(-c2cccs2)nc1CN1CCN(C(C)C)C(CCO)C1 (stereo unspecified)	98%	10µM*	-12%	-13%	-2%
O=S1(=O)CCOCCN1Cc1ccc(Cl)cc1Cl	39%	?	?	nt	-12%
COc1ccccc1N1C(=O)C2C(c3ccccc3F)NN(C(=O)c3ccc(C)cc3)C2C1=O (stereo unspecified)	18%	?	18µM*	0%	0%
COc1ccc(OCC(=O)OCc2cc(=O)n3cc(C)sc3n2)cc1	nt	nt	-5%	nt	nt
COc1ccc(OC)c(C2CC(=O)N3CN(c4cccc(Cl)c4C)CSC3=C2C#N)c1 (stereo unspecified)	nt	3%	10µM*	1%	-34%
O=C(N1CCCC1)C12CC3CC(CC(Cl)(C3)C1)C2	?	-5%	5%	5%	-4%
CCCN(CCC)C(=O)Cn1c(=O)n(-c2cccc(OC)c2)c(=O)c2c3c(sc21)CCCC3	nt	nt	9%	nt	nt
COc1cc(NC(=O)C2CCN(c3nnc(C)c4c(C)n(-c5ccccc5)nc34)CC2)cc(OC)c1	nt	nt	0%	nt	nt
Cc1ccc(C(=O)COC(=O)[C@@H](NC(=O)c2ccco2)C(C)C)s1	nt	nt	nt	-20%	nt
O=C(CNC(c1ccccc1)c1ccccc1)Nc1ccccc1-c1ccccc1	12µM*	13µM*	7%	-11%[2.32 µM]	-6%
SMILES	Pf growth 48h	Pf growth 96h	Sm TGR inh	AMA1 RON2 block	NS1 function inh
Cc1ccc2c(c1)nc1c3ccccc3nc(-c3ccccc3N)n21	nt	nt	nt	-14%	nt
N#Cc1c(/N=C/c2ccco2)oc(-c2ccccc2)c1-c1ccccc1	17µM*	27%	?	-12%	-24%
CN1CCN(C(=O)c2ccc(Cn3cc(Cl)cn3)o2)CC1	47%	?	-10%	5%	7%
Cn1c(O)c(N=Nc2ccccc2)c2ccccc21	-29%[0.00184 µM]	42%	45µM*	11%	-9%
CCc1cccc(CC)c1NC(=O)C1CCC(CNS(=O)(=O)c2cccc3nsnc23)CC1 (stereo unspecified)	nt	nt	10%	nt	nt
CN(C)CCCN1C(=O)C2CCc3[nH]c4ccccc4c3C2C1=O (stereo unspecified)	17%	2.9µM*	0%	-6%	1%
N#CC1=C(N)N(c2ccc(F)cc2)C2=C(C1c1ccc(O)cc1)S(=O)(=O)CC2 (stereo unspecified)	?	-34%[5.75 µM]	1.8µM*	8%	nt
COC(=O)c1ccc(CNC(=O)CSC(C)C(=O)Nc2cc(C)on2)cc1 (stereo unspecified)	1%	-1%	7%	-6%	nt
O=C(Nc1ccccc1C(=O)NCc1cccnc1)c1ccccc1Cl	-4%	?	-4%	-16%	7%
O=C(NCCc1c[nH]c2ccccc12)C(=O)NCC(c1cccnc1)N1CCN(c2ccccc2)CC1 (stereo unspecified)	13µM*	8.3µM*	-2%	-11%	-5%
O=S(=O)(Nc1ccc(F)c(Cl)c1)c1ccc(Br)s1	nt	nt	-33%	nt	nt
CCCCCCn1c(CN2CCN(C(=O)c3ccco3)CC2)nc2c1c(=O)n(C)c(=O)n2C	?	?	-34%	2%	?
CN(C)C1C(=O)C(C(N)=O)C(=O)C2(O)C(=O)C3C(=O)c4c(O)cccc4C(C)(O)C3C(O)C12 (stereo unspecified)	9.5µM*	3µM*	nt	nt	nt
O=C1NC(=O)N(CCc2ccc(F)cc2)C(=O)/C1=C/c1cccs1	16%	19%	?	3%	nt
O=C(c1ccc(Cn2cc(Cl)cn2)o1)N1CCN(Cc2ccc3c(c2)OCO3)CC1	?	13µM*	?	-7%	-7%
O=C(O)CCCC1(C(=O)O)CCCC1	nt	nt	nt	-6%	nt
CCN(CC)S(=O)(=O)c1ccc(N2CCCCC2)c(NC(=O)/C=C/c2cc(OC)c(OC)c(OC)c2)c1	?	10µM*	-5%	7%	?
CCCN(CCC)CCCNC(=O)c1cc2c(=O)n(C)c3ccccc3c2n1C	nt	?	?	3%	-11%
CNC(=O)CSc1nnc(-c2ccco2)n1-c1ccccc1OC	16%	?	79µM*	-7%	0%
Cc1nn(CC(=O)N2CCC(C)CC2)c(=O)c2nn(-c3ccccc3)c(C)c12	0%	?	3%	4%	3%
CC(Oc1ccccc1F)C(=O)NNC(=O)CCNC(=O)c1ccco1 (stereo unspecified)	7%	28%	-6%	0%	nt
CC(=O)c1cccc(NC(=O)CN(c2cc(C)cc(C)c2)S(=O)(=O)c2c(C)noc2C)c1	nt	nt	-1%	nt	nt
CCN(CC)CCC(c1ccc(N(C)C)cc1)c1c(OC)cc(OC)c2ccc(=O)oc12 (stereo unspecified)	12µM*	?	-19%	?	-6%
NC(=O)C1CCN(C(=O)c2ccco2)CC1	-4%	87%	-12%	8%	9%[9.22 µM]
COCCN1CCn2c(nc3cc(NC(=O)c4cccs4)ccc32)C1	23%	nt	18µM*	2%	?
Cc1ccc(C2(c3ccc(C)cc3)CC2C(=O)NCc2cccnc2)cc1 (stereo unspecified)	-26%	1.9µM*	nt	-16%	-4%

High-throughput results as filed in PubChem.
